This note sets out measurements from PubChem BioAssay.

The source made the active and inactive calls.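 The calls were made as follows: active = mean inhibition above 46.68%, the untreated control wells mean plus 3 SD; inactive = the rest.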

The target in this experiment is Nuclear receptor coactivator 1 (Homo sapiens) (UniProt Q15788). In words: NCOA1 GAL4-fusion reporter inhibition – cell-based, luminescence, quadruplicate, confirmation (AID 588820).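 Also: 0% = DMSO wells and 100% = gossypol 36 µM treated wells.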 Particulars: HEK293 GAL4-SRC1 luciferase reporter, at 3.6 µM, active compounds read high.
Sequence of Nuclear receptor coactivator 1 (Homo sapiens) (Q15788 whole entry, looked up, the tested form may be a part): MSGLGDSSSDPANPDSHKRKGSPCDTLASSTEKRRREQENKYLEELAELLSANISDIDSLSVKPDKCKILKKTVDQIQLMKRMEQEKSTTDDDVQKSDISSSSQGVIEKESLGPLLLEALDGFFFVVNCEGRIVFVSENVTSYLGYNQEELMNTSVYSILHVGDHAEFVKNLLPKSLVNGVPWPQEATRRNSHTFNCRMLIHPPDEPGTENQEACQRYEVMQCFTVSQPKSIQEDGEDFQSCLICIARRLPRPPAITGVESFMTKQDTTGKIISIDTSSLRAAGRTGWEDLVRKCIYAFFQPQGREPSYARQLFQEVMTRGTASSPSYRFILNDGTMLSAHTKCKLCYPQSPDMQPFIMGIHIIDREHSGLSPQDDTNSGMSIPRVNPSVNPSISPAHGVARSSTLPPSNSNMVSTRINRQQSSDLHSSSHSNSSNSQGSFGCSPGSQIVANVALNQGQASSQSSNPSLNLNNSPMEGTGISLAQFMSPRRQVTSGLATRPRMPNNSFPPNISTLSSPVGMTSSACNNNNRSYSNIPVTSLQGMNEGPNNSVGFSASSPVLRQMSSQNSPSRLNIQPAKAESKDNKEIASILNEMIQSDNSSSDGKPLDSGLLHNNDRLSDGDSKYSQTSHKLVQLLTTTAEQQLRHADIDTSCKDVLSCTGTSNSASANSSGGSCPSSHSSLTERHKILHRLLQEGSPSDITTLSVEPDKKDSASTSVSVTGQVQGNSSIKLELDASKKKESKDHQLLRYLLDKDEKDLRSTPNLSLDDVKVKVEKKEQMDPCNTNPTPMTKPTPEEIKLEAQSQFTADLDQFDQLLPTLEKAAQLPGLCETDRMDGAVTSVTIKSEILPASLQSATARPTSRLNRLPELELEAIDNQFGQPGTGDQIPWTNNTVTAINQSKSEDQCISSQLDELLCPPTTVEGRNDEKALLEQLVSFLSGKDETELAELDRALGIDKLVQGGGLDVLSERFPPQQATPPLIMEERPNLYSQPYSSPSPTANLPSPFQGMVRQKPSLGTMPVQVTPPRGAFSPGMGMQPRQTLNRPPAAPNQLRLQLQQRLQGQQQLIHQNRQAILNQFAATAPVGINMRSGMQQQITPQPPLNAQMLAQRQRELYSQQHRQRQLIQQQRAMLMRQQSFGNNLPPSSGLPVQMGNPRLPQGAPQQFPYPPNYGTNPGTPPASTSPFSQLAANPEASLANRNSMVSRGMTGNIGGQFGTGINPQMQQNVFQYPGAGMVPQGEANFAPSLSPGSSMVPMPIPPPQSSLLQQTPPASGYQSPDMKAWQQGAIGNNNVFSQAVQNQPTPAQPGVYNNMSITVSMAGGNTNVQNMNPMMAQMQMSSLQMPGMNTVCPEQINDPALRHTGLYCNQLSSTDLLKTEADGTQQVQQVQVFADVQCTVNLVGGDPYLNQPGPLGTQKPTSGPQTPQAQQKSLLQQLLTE
Consider `Cn1c(=O)c2[nH]c(COc3ccc(C(C)(C)C)cc3)nc2n(C)c1=O`, for which the inhibition (commonly the drop in the measured response relative to a control, in per cent) was 29.4% (inactive).
In the case of `CCN(CC(=O)Nc1ccccc1C(F)(F)F)C(=O)c1ccc2[nH]c3c(c2c1)CC(C)CC3` (centres undefined), the inhibition is -11.7% (inactive).
Take `COc1cc(C(c2sc3nc(C)nn3c2O)N2CCc3ccccc3C2)cc(OC)c1OC` (centres undefined): the inhibition was -4.8% (inactive).
Then `CCc1ccc(NC(=O)c2ccc(F)c(S(=O)(=O)N(CC)c3ccccc3)c2)cc1`, with 3.58% (inactive); and `COc1ccccc1-n1nnnc1SC(C)C(=O)NC1CCCC1` (centres undefined), with -17.1% (inactive); and `CNc1snc(C)c1C(=O)OCC(=O)Nc1ccc(C)cc1F`, with 3.09% (inactive).
Then `COc1ccccc1C(c1nnnn1Cc1ccco1)N1CCN(c2cccc(C)c2C)CC1` (centres undefined), with 10.7% (inactive); and `O=C(CSc1nc2ccccc2[nH]1)Nc1cccc(S(=O)(=O)N2CCOCC2)c1`, with 3.06% (inactive).
Then `Cc1csc(NC(=O)c2cc(-c3ccccc3)nc3ccccc23)n1`, with 7.56% (inactive).
As to `CCc1nc(Nc2ccncc2)c2oc3ccccc3c2n1`, the inhibition is 12.3% (inactive).
With `Cc1nn(-c2ccccc2)c(N2CCCC2)c1/C=N/NC(=S)Nc1ccc(F)cc1`, the inhibition was 3.12% (inactive).
The value for `COc1ccc(C(=O)Oc2ccc(/C=N/NC(=O)c3ccccc3OC)cc2[N+](=O)[O-])cc1` was -11.5% (inactive).
As to `COc1ccc(CCNc2ncnc3c2[nH]c2cc(OC)c(OC)cc23)cc1OC`, the inhibition was -33.2% (inactive).
The value for `NC(=O)c1nsc(C(=O)N(c2ccccc2F)C(C(=O)NCc2ccccc2)c2ccc(O)cc2)c1N` (centres undefined) was -15.1% (inactive).
